From PubChem
DRD3 antagonist: D3 dopamine receptor (human) antagonism | P35462 | D3R cells, DiscoveRx beta-arrestin luminescence, antagonist mode; hits give low values | max response, negative = inhibition, % | 360,000 tested, 2.5% active | AID 652054; in the data active = max response below about -50%; inconclusive = no clear call, values can overlap the other calls
Target sequence (P35462 whole entry, looked up): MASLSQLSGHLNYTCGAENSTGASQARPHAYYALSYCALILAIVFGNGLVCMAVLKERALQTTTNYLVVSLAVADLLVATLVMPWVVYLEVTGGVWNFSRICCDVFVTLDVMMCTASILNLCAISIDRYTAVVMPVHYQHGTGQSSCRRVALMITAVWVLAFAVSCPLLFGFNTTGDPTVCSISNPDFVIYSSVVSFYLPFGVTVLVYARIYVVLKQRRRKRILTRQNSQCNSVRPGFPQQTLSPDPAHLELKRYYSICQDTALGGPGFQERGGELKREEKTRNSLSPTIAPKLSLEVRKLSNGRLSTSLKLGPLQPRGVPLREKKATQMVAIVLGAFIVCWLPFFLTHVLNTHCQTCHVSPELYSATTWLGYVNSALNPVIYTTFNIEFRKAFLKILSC
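Cells expressing the human receptor were seeded at 1500 cells/well, incubated overnight at 37 degrees C in 5% CO2, then exposed to library compounds with dopamine controls for 90 minutes at 37 degrees C before luminescent detection.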
D1 PAM: enhances dopamine response at the human D1 receptor. P21728. 360,000 tested, 0.036% active. HEK293 TREx D1 cells, calcium flux, dopamine EC20 potentiation. potentiation, % at 10 µM; in the data active = potentiation above about 30%
D3 ag: agonists of human D3 dopamine receptor; P35462; D3R DiscoveRx beta-arrestin cells, luminescence, 90 min; max activation, %; 410,000 tested, 0.58% active; AID 652048; in the data active = max activation above about 30%
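Cells at 1500/well, incubated overnight, then treated with pinned compounds (dopamine as control) for 90 min at 37 degrees C. DiscoveRx reagent added for 30 - 60 minutes at room temperature; luminescence read.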
D1 ag: human D1 receptor agonism; P21728; HEK293 T-REx D1 cells, calcium flux, agonist mode; activation, % at 2 µM; 360,000 tested, 1% active; AID 504660; in the data active = activation above about 30%
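Agonism was scored from calcium flux recorded over 180 s (1 read/s) after pintool compound addition, following a 10-cycle baseline. Cells were inducible force-coupled HEK293 TREx D1, plated overnight at 30 C and loaded with no-wash calcium dye.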
D1 antagonist: human D1 dopamine receptor antagonism; HEK293 TREx D1 cells, calcium flux, dopamine EC80; hits give low values; activity change, negative = inhibition, % at 10 µM; 360,000 tested, 3.2% active; AID 504652; in the data active = activity change below about -30%
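Antagonism measured as reduced calcium response to an EC80 dopamine addition following 180 s compound pre-read; cells were inducible HEK293 Trex D1 plated overnight at 30 C, read kinetically at 1 cycle/sec.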
A number is an active result; i = inactive; ? = inconclusive; nt = not tested or not shown. Sampled rows, rich in hits. Any-hit rate of the full collection: about 6%.

SMILES	DRD3 antagonist	D1 PAM	D3 ag	D1 ag	D1 antagonist
CCOC(=O)Cc1csc(NC(=O)NC2(C(F)(F)F)Oc3cc(Cl)c(Cl)cc3O2)n1	i	i	i	34.7	i
CC(=O)c1ccc(-c2csc(N3CCC(C(N)=O)CC3)n2)cc1	nt	i	nt	i	i
COc1ccc(-c2cc(C(F)(F)F)nc(S(=O)(=O)CCCC(=O)Nc3cccc(O)c3)n2)cc1OC	-53	i	i	i	i
CC1(C)CC(O)C(C)(C)N1O (centres undefined)	i	i	i	37	i
Cc1ccc(-c2noc(Cn3nc(C(=O)O)c4ccccc4c3=O)n2)cc1	i	i	i	i	i
CCCc1c(C(=O)N/N=C/c2cccs2)nnn1-c1nonc1N	i	i	i	31	i
Cc1cc2c(s1)c1cnn(Cc3ccc(C)c(F)c3F)c(=O)c1n2C	nt	i	nt	i	i
O=C(N/N=C/c1c[nH]c2ccc(Br)cc12)c1ccncc1	i	i	i	i	i
Cc1nn(-c2ccc(C(=O)O)cc2)c2c1C(=O)CC(C)(C)C2	i	i	i	i	i
O=C(NC1CCCc2ccccc21)c1ccc(=O)[nH]c1 (centres undefined)	i	i	i	i	-39
C=CCC[C@H](Cc1ccc(F)cc1)C(=O)OC[C@H](Cc1c[nH]c2ccccc12)NC(=O)[C@H](CC=C)CC(=O)N(CCO)Cc1ccccc1	i	nt	i	nt	nt
CCN(CC)C(=O)CC(c1cc(OC)c(OC)c(OC)c1)c1c(OC)cc(OC)c2c(-c3ccccc3)cc(=O)oc12 (centres undefined)	i	i	i	i	-100.4
COc1ccc(S(=O)(=O)NNC(=O)c2ccccc2-n2cccc2)cc1	i	i	i	i	-61.1
COc1ccc(OCC(O)CNCc2ccco2)cc1 (centres undefined)	i	i	i	i	i
Cc1ccc(NC(=O)CN(C)C(=O)CSc2nc(C)cs2)cc1	-62.4	i	i	i	i
COc1ccc(C(=O)NC(=S)N(C)C2CCCCC2)cc1	i	i	i	i	-46
O=C(N/N=C/c1c[nH]c2ccccc12)c1sc2ccccc2c1Cl	i	i	i	i	-74.8
COc1cc(/C=C(\C#N)C(=O)Nc2ccccc2)ccc1OCCN1CCOCC1	i	i	i	i	i
Cc1cccc(CNc2ncnc3ccc(-c4ccc5c(ccn5C)c4)cc23)c1	nt	i	nt	i	i
O=C(O)CCCNC(=O)CCn1nnc2ccccc2c1=O	i	i	i	i	i
Cc1ccc2c(c1)-c1c(c(C(=O)N3CCN(c4cc(C)ccc4C)CC3)nn1C)CS2	nt	i	i	i	i
CCN(CC)C(=O)c1sc2c(c1C)c(=O)n(-c1ccc(C)c(C)c1)c(=O)n2Cc1cc(=O)n2c(C)cccc2n1	nt	i	i	i	i
Cc1ccc(Nc2ncnc3c2nc2n3CCCC2)c(Br)c1	nt	i	i	i	i
O=C(O)Cn1nnnc1SCC(=O)Nc1ccccc1F	i	i	i	i	i
CCOC(=O)c1ccc(NC(=O)C(C)N(c2ccc(OCC)cc2)S(C)(=O)=O)cc1 (centres undefined)	nt	i	i	i	i
SMILES	DRD3 antagonist	D1 PAM	D3 ag	D1 ag	D1 antagonist
CN1CCCC(CC2c3ccccc3Sc3ccccc32)C1 (centres undefined)	-68	i	i	53	-41
O=C(Nc1ccc(-c2nc3ccccc3o2)c(O)c1)c1cc(-n2cnnc2)ccc1Cl	i	i	i	i	i
O=C(O)COc1ccccc1/C=N/NC(=O)CSc1nnc(SCc2cccc3ccccc23)s1	i	i	i	35.0	i
COc1ccc(CCNC(=O)c2cnn(-c3ccc(F)cc3)c2C2CCN(C(=O)OC(C)(C)C)CC2)cc1OC	nt	i	i	i	i
CCCCCCCCOC(=O)C[N+](C)(C)C/C=C(/C)Cl	i	i	i	i	i
CCCOc1ccc(Br)cc1/C=N/O	i	i	i	43	i
O=C(COCc1ccccc1)N[C@@H](Cc1ccc(O)cc1)C(=O)O	i	i	i	i	-36
CCc1ccc(CNC(=O)CN2CCSc3ccccc32)cc1	nt	i	i	i	i
COc1ccc([C@H]2CC(=O)C=C(c3ccc(F)cc3OCc3ccccc3)C2)cc1	i	i	i	i	nt
